# CYP2C19 inh: blockers of cytochrome P450 2C19 activity – biochemical, luminescence, ADME assay, primary screen. P33261. CYP2C19 Supersomes, luciferin-H EGE luminescence, 30 min. inhibition, % at 5 µM. 21% of 96,000 active;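 active = CYP2C19 inhibition above a set limit at 5 µM in the primary screen, cut at about 50% in these data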;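 also: plate controls were negative control wells for no effect and 2.5 mM tranylcypromine positive control for full effect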
# Mac1 fbg enh: enhancers of CD11b/CD18 adhesion to fibrinogen, primary screen, K562 cells, luminescence; ATPlite luminescence; Integrin beta-2 (Homo sapiens) + Integrin alpha-M (Homo sapiens), P05107+P11215; activation, % at 10 µM; AID 1499, 2009; 0.07% of 93,000 active;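 active = 10 µM primary screen giving 50% or more activity, confirmed by 40% or more on retest at that dose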
# Mac1 fbg inh: inhibitors of CD11b/CD18 adhesion to fibrinogen, primary screen, K562 cells, luminescence. Integrin beta-2 (Homo sapiens) + Integrin alpha-M (Homo sapiens), P05107+P11215. ATPlite luminescence; Mn2+ added to activate the integrin. inhibition, % at 10 µM. 0.54% of 93,000 active. AID 1497, 2009;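 active = primary inhibition of 50% or more at 10 µM, then 40% or more on retest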
# CYP2C9 inhib: blockers of cytochrome P450 2C9 activity – biochemical, luminescence, ADME assay, primary screen | P11712 | CYP2C9 Supersomes, luciferin-H conversion | inhibition, % at 5 µM | 20% of 96,000 active | AID 777, 2007;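 active = blocking of liver enzyme CYP2C9 beyond about 50% at 5 µM, limit read from the data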
# Target sequence (P11712 whole entry, looked up): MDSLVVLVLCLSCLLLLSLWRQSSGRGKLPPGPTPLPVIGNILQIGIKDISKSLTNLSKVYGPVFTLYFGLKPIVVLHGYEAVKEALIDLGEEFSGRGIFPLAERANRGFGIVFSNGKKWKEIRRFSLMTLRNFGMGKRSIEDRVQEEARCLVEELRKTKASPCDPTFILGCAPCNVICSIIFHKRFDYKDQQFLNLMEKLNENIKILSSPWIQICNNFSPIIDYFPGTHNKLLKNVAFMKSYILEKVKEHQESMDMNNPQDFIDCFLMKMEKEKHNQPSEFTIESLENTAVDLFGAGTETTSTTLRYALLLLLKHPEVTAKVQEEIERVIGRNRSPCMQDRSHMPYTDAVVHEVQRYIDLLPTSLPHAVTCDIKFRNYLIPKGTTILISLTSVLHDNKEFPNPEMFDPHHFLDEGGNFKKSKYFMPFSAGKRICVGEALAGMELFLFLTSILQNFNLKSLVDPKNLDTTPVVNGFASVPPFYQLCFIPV
# CYP2C9 act: human CYP2C9 activators, primary screen, biochemical, luminescence; Cytochrome P450 2C9 (Homo sapiens), P11712; recombinant CYP2C9, luciferin-H conversion; stronger effect = higher value; factor 1 = untreated enzyme, 0 = blocked; activation factor at 5 µM; 1.4% of 96,000 active; AID 1024, 2008;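 active = activation factor of 2 or more for CYP2C9 at a 5 µM dose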;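 also: 0 = sulfaphenazole-blocked wells and 1 = vehicle-only wells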
# CYP2C19 act: human CYP2C19 activators, primary screen, biochemical, luminescence; Cytochrome P450 2C19 (Homo sapiens), P33261; recombinant CYP2C19, luciferin-H EGE luminescence; stronger effect = higher value; 0 = fully inhibited enzyme, 1 = untreated enzyme; activation factor at 5 µM; 96,000 tested, under 10 active; AID 1025, 2008;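 active = activation factor of at least 2 at 5 µM in the primary screen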;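 also: 0 = wells with 2.5 mM tranylcypromine and 1 = vehicle-only wells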
# * hit, by the source's call; . = no result shown. Only some compounds are listed: those with a hit (about 28% of all), similar ones and a draw of the others.
SMILES,CYP2C19 inh,Mac1 fbg enh,Mac1 fbg inh,CYP2C9 inhib,CYP2C9 act,CYP2C19 act
CCOC(=O)C(CO)(NC(C)=O)C(=O)OCC,-16,-1,-4,-11,1.1,1.2
O=C(CN1CCC(NC(=O)Nc2ccccc2-c2ccccc2)CC1)NCc1ccco1,46,2,1,58*,0.4,0.5
CCOC(=O)Cc1csc(NC(=O)c2cc3c(s2)CCCC3)n1,27,-3,14,64*,0.4,0.7
CCc1c(C(=O)NCCc2ccc(OC)c(OC)c2)[nH]c(C)c1C(C)=O,19,5,-6,37,0.6,0.8
COc1cc([C@H]2[C@@H]3CCCC[C@]3(O)CCN2CC(=O)Nc2ccc(C)cc2C)ccc1O,17,-3,-11,32,0.7,0.8
O=C(Oc1ccc(-c2cn3c(n2)SCC3)cc1)c1ccccc1,-10,-5,10,-10,1.1,1.1
O=C(Cn1cnc2ccccc2c1=O)NCCC(=O)N1CCN(c2ccccc2)CC1,-3,0,-23,31,0.7,1
COc1ccccc1NC(=O)CSc1nc(O)cc(=O)[nH]1,-18,0,-25,-5,1.1,1.2
COC(=O)c1cccc(NC(=O)CCSc2ccc(Cl)cc2)c1C,45,-2,-22,21,0.8,0.6
Cc1ccc2c(c1)N(CCC(=O)NCc1cccnc1)C(=O)CO2,44,4,1,20,0.8,0.6
CCC1(C)C(Nc2c(C)cccc2C)=NC(=S)N1c1ccc(NC(C)=O)cc1 (stereo not drawn),.,-1,6,.,.,.
O=C(O)COc1ccc2c3c(c(=O)oc2c1)CCC3,-2,0,11,4,1,1
CC(c1ccccc1)C(CC(=O)O)C(=O)NC1CCCCC1 (stereo not drawn),7,0,2,-26,1.3,0.9
CC1CCN(c2nc3c(c(=O)[nH]c(=O)n3C)n2CCSc2nc3ccccc3o2)CC1,2,4,-6,11,0.9,1
CCOC(=O)c1[nH]c(C(=O)O)c(CCN(CC)CC)c1C,-2,-3,-6,7,0.9,1
Cn1c(C(=O)N2CCCC2)cc2c(=O)n(C)c3ccccc3c21,8,-1,-4,7,0.9,0.9
CN1/C(=C/C2CC(=O)N(c3ccc([N+](=O)[O-])cc3)C2=O)C(C)(C)c2ccccc21 (stereo not drawn),80*,-1,-1,19,0.8,0.2
O=CNC(Cc1ccccc1)C(=O)O (stereo not drawn),3,0,15,-3,1,1
O=C(CSc1ncn(-c2ccccc2)n1)Nc1nc2c(s1)CCCC2,44,13,1,64*,0.4,0.6
Fc1ccccc1OCCCCCCN1CCCC1,14,.,.,12,0.9,0.9
CC(C)C(=O)Nc1ccc(NC(=S)NC(=O)c2ccc([N+](=O)[O-])cc2)cc1,8,.,.,32,0.7,0.9
CCOc1ccccc1NC(=O)c1cccc2c1C(=O)N(CCOC)C2,67*,10,-9,88*,0.1,0.3
Clc1ccccc1CSc1nnc(Cn2cnc3ccccc32)n1-c1ccccc1,61*,-1,-2,2,1,0.4
CCSc1nc(-c2ccc(OC)cc2)cc(-c2ccccc2)c1C#N,31,12,-3,66*,0.3,0.7
O=C(c1cc2cc([N+](=O)[O-])ccc2oc1=O)N1CCN(c2ncccn2)CC1,5,-3,-22,-19,1.2,1
SMILES,CYP2C19 inh,Mac1 fbg enh,Mac1 fbg inh,CYP2C9 inhib,CYP2C9 act,CYP2C19 act
CSc1ncccc1C(=O)OCc1ccc(C#N)cc1,1,-2,-21,49,0.5,1
CCOCCCn1c(=NC(=O)c2ccc(OC)c(OC)c2)c(C#N)cc2c(=O)n3cccc(C)c3nc21,4,-6,-5,36,0.6,1
CCN1C(=O)C2(Nc3ccccc3-c3nc4ccccc4n32)c2cc(OC)ccc21 (stereo not drawn),34,0,14,69*,0.3,0.7
Cc1oc2c(c1C(=O)NC(Cc1c[nH]c3ccccc13)C(=O)O)CCCC2 (stereo not drawn),43,0,10,80*,0.2,0.6
CC(C)c1nc(SCC(=O)Nc2nc3c(s2)CCCC3)c2ccccc2n1,20,-3,57,-2,1,0.8
O=C(c1ccc(Br)o1)N1CCN(c2ccccn2)CC1,90*,-10,60,77*,0.2,0.1
Cc1csc(NC(=O)CCS(=O)(=O)c2ccc(Br)cc2)n1,42,-1,-16,85*,0.1,0.6
O=C1Nc2ccccc2C(O)(C(=O)NCc2ccc3c(c2)OCO3)N1c1ccc(Cl)c(Cl)c1 (stereo not drawn),-3,.,.,5,0.9,1
COc1ccc(-n2nc(C(=O)NCC(=O)NCc3ccc(F)cc3)c3ccccc3c2=O)c(OC)c1,20,.,.,51*,0.5,0.8
O=C(C1=C(O)C(=O)N(Cc2ccco2)C1c1ccccc1)c1cccs1 (stereo not drawn),21,.,.,44,0.6,0.8
CCOP(=O)(c1ccc(N(C)C)cc1)C(O)c1ccccc1 (stereo not drawn),34,0,2,4,1,0.7
COC(=O)C1C(=O)c2c([nH]c(C(=O)OC3CCCCC3)c2C)CC1C (stereo not drawn),-23,0,6,6,0.9,1.2
O=C(COc1ccc2ccccc2c1)Nc1ccc(Cc2ccncc2)cc1,90*,.,.,95*,0.1,0.1
O=C(Nc1nc(-c2cc(Cl)sc2Cl)cs1)c1cccs1,33,-9,98,83*,0.2,0.7
CC(C)(C)OC(=O)N1CCOCCOCCN(C(=O)OC(C)(C)C)CCOCC1,48,-3,14,39,0.6,0.5
CCC(C)[C@H](NC(=O)Nc1ccc2c(c1)OCCO2)C(=O)O (stereo partly drawn),-10,-5,15,2,1,1.1
Nc1nc(Nc2ccccc2Br)nc(C(F)(F)F)n1,46,3,-14,54*,0.5,0.5
NC(=O)CSc1nnc(-c2ccc(S(=O)(=O)N3CCOCC3)cc2)n1CC1CCCO1 (stereo not drawn),0,-5,32,5,1,1
O=C(Nc1ccccc1)NC1(C(=O)N2CCN(c3ncccn3)CC2)CCCCC1,15,0,9,-16,1.2,0.8
Cc1cccc(-c2noc(Cc3ccc(Cl)cc3)n2)c1,80*,1,23,56*,0.4,0.2
CCOC(=O)c1c(C)[nH]c(C)c1C(=O)COC(=O)c1ccc(Cl)c(S(N)(=O)=O)c1,92*,-2,4,16,0.8,0.1
CS(=O)(=O)N(CCc1ccccc1)CC(=O)NCC1CCCO1 (stereo not drawn),56*,0,3,2,1,0.4
Cc1onc(-c2c(Cl)cccc2Cl)c1C(=O)N/N=C(\N)COc1ccc(Cl)cc1,-2,5,-2,86*,0.1,1
Cc1c(C(=O)Nc2ccccc2N2CCOCC2)sc2nc3n(c(=O)c12)CCC3,2,-4,-8,-3,1,1

# Screening data deposited in PubChem BioAssay by Sanford-Burnham Center for Chemical Genomics.
